Screening results (PubChem BioAssay)
Hits are enriched below; roughly 2.4% of the tested compounds scored in any of these assays.
ASK1 inh: inhibitors of human ASK1 kinase. Q99683. AlphaScreen MKK6 phosphorylation by ASK1, luminescence. inhibition, % at 7.44 µM. actives 0.99% (n = 22,000); in the data active means inhibition above about 35%;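 further: 0% = median of compound wells and 100% = no enzyme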
ULK1 primary: inhibitors of human ULK1 kinase | AlphaScreen Atg13 phosphorylation by ULK1, luminescence | O75385 | AID 1259251 | actives 1.9% (n = 30,000) | inhibition, % at 5.96 µM; in the data active means inhibition above about 43%;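 further: 0% = median of compound wells and 100% = no enzyme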
Target sequence (O75385 whole entry, looked up): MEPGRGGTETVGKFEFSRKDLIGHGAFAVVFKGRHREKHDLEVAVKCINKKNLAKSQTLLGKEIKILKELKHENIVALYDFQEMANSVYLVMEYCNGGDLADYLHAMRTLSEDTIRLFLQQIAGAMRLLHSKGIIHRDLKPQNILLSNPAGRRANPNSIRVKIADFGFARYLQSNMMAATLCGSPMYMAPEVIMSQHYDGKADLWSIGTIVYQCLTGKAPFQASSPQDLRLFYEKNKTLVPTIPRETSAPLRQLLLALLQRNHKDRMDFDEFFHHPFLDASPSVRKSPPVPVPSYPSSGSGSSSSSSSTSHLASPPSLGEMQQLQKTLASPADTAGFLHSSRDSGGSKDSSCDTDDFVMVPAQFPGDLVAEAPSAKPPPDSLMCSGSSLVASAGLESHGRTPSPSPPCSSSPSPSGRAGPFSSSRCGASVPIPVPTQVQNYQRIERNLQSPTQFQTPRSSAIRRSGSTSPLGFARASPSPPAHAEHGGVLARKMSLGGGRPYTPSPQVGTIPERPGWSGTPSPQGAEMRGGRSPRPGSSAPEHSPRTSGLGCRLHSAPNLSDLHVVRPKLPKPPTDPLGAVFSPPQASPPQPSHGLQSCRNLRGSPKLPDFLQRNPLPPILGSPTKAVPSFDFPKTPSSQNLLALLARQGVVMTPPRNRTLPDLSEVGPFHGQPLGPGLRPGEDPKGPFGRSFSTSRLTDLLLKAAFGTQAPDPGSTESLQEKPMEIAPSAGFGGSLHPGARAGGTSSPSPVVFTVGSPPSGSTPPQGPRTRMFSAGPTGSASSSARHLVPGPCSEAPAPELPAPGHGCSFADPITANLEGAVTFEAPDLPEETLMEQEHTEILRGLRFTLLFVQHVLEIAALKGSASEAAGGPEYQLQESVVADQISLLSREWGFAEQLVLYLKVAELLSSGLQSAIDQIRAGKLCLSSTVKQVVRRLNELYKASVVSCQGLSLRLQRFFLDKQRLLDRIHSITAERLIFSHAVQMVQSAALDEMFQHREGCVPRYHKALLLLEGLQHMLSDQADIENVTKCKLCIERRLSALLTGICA
Starred values were filed as active, the others as inactive; / = no result shown.

SMILES	ASK1 inh	ULK1 primary
COc1cccc(CNS(=O)(=O)c2ccc(-c3ccnc4[nH]ccc34)cc2)c1	-6	22
O=C1CCCN1CCCNc1nc(Nc2ccccc2)nc2nc[nH]c12	-17	46*
COc1ccc(-c2ncc(C)c(Nc3ccc(N4CCOCC4)cc3)n2)cc1	9	4
CNC(=O)c1ccccc1Nc1cc(Nc2ccc(-c3cncnc3)cc2OC)ncc1C(F)(F)F	-8	86*
O=C1CCCN1CCn1cnc2c(NCc3cccc(C(F)(F)F)c3)nc(Nc3ccncc3)nc21	-7	12
O=C1Cc2cc(Nc3ccnc(Nc4ccc(N5CCOCC5)cc4)c3)ccc2N1	18	19
COc1cc(Nc2nc(NCc3ccc4c(c3)OCO4)nc3nc[nH]c23)cc(OC)c1OC	21	-14
Cc1cc(-c2nc(Nc3ccc(-n4cnc(N5CCOCC5)n4)cc3)ncc2Cl)no1	-35	44*
c1ccc(Nc2nc(N3CCC(N4CCOCC4)CC3)nc3c2ncn3-c2ccsc2)cc1	15	1
CC(=O)c1ccc(N=Nc2ccc3nonc3c2N)cc1	/	11
COc1cccc(CNC(=O)Nc2ccc(-c3cn[nH]c3)cc2OCCO)c1	-1	-5
CNC(=O)c1ccccc1Nc1cc(Nc2ccc(N3CCOCC3)cn2)ncc1C(F)(F)F	-7	91*
Cc1ccc(-c2ncn(-c3ccc(Nc4ncc(F)c(-c5cnn(C)c5)n4)cc3)n2)cn1	18	-1
Oc1ccc(CCNc2nc(N3CCN(Cc4ccc5c(c4)OCO5)CC3)nc3c2ncn3C2CCCCC2)cc1	35	27
N#Cc1ccc(Nc2nccc(-c3cncc(N4CCOCC4)c3)n2)cc1	24	1
CCCCC(CC)COC(=O)C(C#N)=C(c1ccccc1)c1ccccc1 (stereo not given)	/	-8
Cc1ncn(-c2ccc(Nc3ncc4cccc(-c5nc6ccccc6s5)c4n3)cc2)n1	28	-5
CCNc1ncc(C(=O)Nc2ccc3c(c2)OCO3)s1	6	2
CCS(=O)(=O)Nc1ccc(-c2ccnc(Nc3ccc(S(N)(=O)=O)cc3)n2)cc1	-8	60*
Cc1nc(Nc2cc(Nc3ccccc3S(=O)(=O)NC(C)C)c(C(F)(F)F)cn2)cc(-c2cncnc2)n1	-1	45*
CNS(=O)(=O)c1ccccc1Nc1cc(Nc2ccccc2S(=O)(=O)NC)c(C(F)(F)F)cn1	14	-21
CC(=O)Nc1ccc(Nc2ccnc(Nc3ccc(C(F)(F)F)cc3)n2)cc1	29	-11
CC(C)n1cnc2c(Nc3ccc(N4CCOCC4)cc3)nc(Nc3cccc(N(C)C)c3)nc21	35	20
CC(C)n1cnc2c(NCc3cccc(C(F)(F)F)c3)nc(Nc3ccccc3)nc21	6	-25
CCCCCCCCCCCCCCCC[N+](C)(C)CC	/	-10
SMILES	ASK1 inh	ULK1 primary
Nc1cccc(-c2cc(NCc3nc4ccccc4[nH]3)nc(N)n2)c1	-10	-5
COc1ccc(C(O)C(=O)Nc2ccc(-c3cn[nH]c3)cc2N2CCN(C)CC2)cc1 (stereo not given)	-11	-7
O=C(NCCO)C1CCN(c2ccc(Nc3ccc(C(F)(F)F)cc3)nn2)CC1	-12	46*
COc1cc(/C=N/Nc2nncn2/N=C/c2ccc(O)c(OC)c2)ccc1O	/	51*
Oc1cccc2c1CC=CC2	/	10
c1cc(N2CCOCC2)ccc1Nc1nc(N2CCOCC2)nc2c1ncn2C1CCCCC1	-1	33
Cn1nccc1Nc1ccc(-n2cc(CC(=O)Nc3ccc(N4CCOCC4)cc3)c3ccccc32)nn1	-7	49*
Nc1nccc(-c2ccc3nc(CCOc4ccc(CC(=O)NC5CC5)cc4)[nH]c3c2)n1	6	11
Oc1ccc(CCNc2nc(N3CCN(Cc4ccc5c(c4)OCO5)CC3)nc3c2ncn3-c2ccccc2)cc1	30	10
Cc1cnc(Nc2ccc(-n3ccnc3)cc2)nc1NCCCN1CCCC1=O	-9	69*
COc1cc2nc(Nc3cccc(N(C)C)c3)nc(NC3CC3)c2cc1OC	49*	7
COc1ccccc1CCNC(=O)c1ccc(-c2cn[nH]c2)cc1OC	10	-14
Cn1cc(-c2cccc3nc(Nc4ccc(-n5cnc(N6CCOCC6)n5)cc4)ncc23)cn1	9	15
Cc1nccn1CC1CCc2c(c3ccccc3n2C)C1=O (stereo not given)	/	2
COc1ccc(Nc2nc(NCCc3ccccn3)c3ncn(C(C)C)c3n2)cn1	-2	11
Nc1nc(NCc2ccccc2)cc(NCc2ccc3c(c2)OCO3)n1	-7	-2
Cc1ccc(-c2cccc3cnc(Nc4cccc(C(=O)N5CCCC5)c4)nc23)cn1	-4	51*
Cc1ncn(-c2ccc(Nc3ncc4cccc(-c5cncc6ccccc56)c4n3)cc2)n1	-1	-3
COc1cc(Nc2nc(-c3cccc(C(C)=O)c3)ncc2C)cc(OC)c1OC	7	25
CS(=O)(=O)c1cccc(CNc2cc(Nc3ccc(N4CCCC4=O)cc3)ncc2C(F)(F)F)c1	14	24
COc1cc2nc(Nc3ccncc3)nc(Nc3ccc(NC(C)=O)cc3)c2cc1OC	8	-15
CC(=O)Nc1cc(-c2ccnc(N)n2)ccc1NC(=O)COc1cccc(C)c1	1	11
c1ccc(-c2ccc3cnc(Nc4ccc(-n5cnc(N6CCOCC6)n5)cc4)nc3c2)cc1	-11	13
COc1cc(Nc2nc(-c3ccccc3)ncc2C)cc(OC)c1OC	16	49*
COc1cccc(Nc2ccc3c(cnn3-c3cc(C(=O)NCCN4CCN(C)CC4)ccn3)c2)c1	-6	-33
SMILES	ASK1 inh	ULK1 primary
O=C(NCc1ccccc1)c1ccc2nc(Nc3ccc(N4CCOCC4)cc3)sc2c1	27	8
COc1cc2nc(Nc3ccncc3)nc(Nc3ccc(N4CCOCC4)cc3)c2cc1OC	42*	-4
O=C(c1ccc(Nc2ccc3[nH]ncc3c2)nc1)N1CCOCC1	-9	-2
COc1cc2nc(N3CCOCC3)nc(Nc3ccc(N4CCOCC4)cc3)c2cc1OC	10	-11
COc1ccc(CCNc2cc(C)nc(N3CCCC3CO)n2)cc1 (stereo not given)	-4	-9
O=C(NCCCN1CCCC1=O)c1csc(NCc2cccnc2)n1	-8	2
Cc1cncc2c(S(=O)(=O)N3CCCN(C(=O)CN)C[C@@H]3C)cccc12	4	7
CCCNc1nc(Nc2ccc3ncccc3c2)nc2nc[nH]c12	-27	49*
c1cn(-c2ccc(Nc3nc(NC4CC4)c4[nH]cnc4n3)cc2)cn1	-69	57*
CN1CCN(C(=O)c2ccc(-c3cccc(C(=O)NCc4cccnc4)n3)cc2)CC1	6	9
COc1cc(NC(=O)c2cccc(-c3ccc(N4CCOCC4)nc3)n2)cc(OC)c1OC	1	-8
Cn1cc(-c2ccc3cnc(Nc4ccc(-n5cnc(N6CCOCC6)n5)cc4)cc3c2)cn1	11	74*
c1ccc(CNc2nc(Nc3ccc(N4CCOCC4)cc3)nc3c2ncn3C2CCCCC2)cc1	5	9
O=C(Nc1ccc2c(c1)OCO2)c1cnc(N2CCN(Cc3ccc4c(c3)OCO4)CC2)s1	-2	19
CC(C)n1cnc2c(NCCO)nc(Nc3ccccn3)nc21	-8	9
CS(=O)(=O)Nc1ccc(-c2ccnc(Nc3ccc(N4CCC(O)CC4)cc3)n2)cc1	-16	75*
CNC(=O)c1ccccc1Nc1cc(NC(=O)Cc2cccc(F)c2)ncc1C(F)(F)F	-3	55*
COc1cccc(CNS(=O)(=O)c2ccc(-c3ncnc4[nH]cc(C)c34)cc2)c1	0	59*
CNC(=O)c1ccccc1Nc1cc(NC(=O)Cc2ccc(OC)cc2)ncc1C(F)(F)F	1	70*
